Structures are written as SMILES. Among all 360,000 compounds or so, about 2,400 (0.67%) were called active. This is one part of a sample in which actives are shown more often than they occur. Unmarked numbers belong to inactive results. Cut-off read from the data, not from the text of the source: active = enhancement above about 30%; inactive = the rest. Peptide text beside a SMILES is read from it. * marks the point of attachment. OPac = O=C(CO*)c1ccccc1; Bz = O=C(c1ccccc1)*

Thyrotropin-releasing hormone receptor (Homo sapiens), sequence (P34981 whole entry, looked up): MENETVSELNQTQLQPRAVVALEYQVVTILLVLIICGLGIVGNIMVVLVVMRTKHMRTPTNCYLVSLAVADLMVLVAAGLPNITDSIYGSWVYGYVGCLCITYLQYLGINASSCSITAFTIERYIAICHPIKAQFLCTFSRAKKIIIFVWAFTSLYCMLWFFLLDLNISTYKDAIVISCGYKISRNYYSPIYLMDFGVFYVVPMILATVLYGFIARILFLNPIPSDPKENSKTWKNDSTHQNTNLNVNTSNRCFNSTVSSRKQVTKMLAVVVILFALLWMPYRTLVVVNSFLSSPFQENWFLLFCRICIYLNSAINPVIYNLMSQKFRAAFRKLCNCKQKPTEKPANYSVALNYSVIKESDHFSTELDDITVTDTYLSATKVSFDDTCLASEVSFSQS

In this assay the target is Thyrotropin-releasing hormone receptor (Homo sapiens) (UniProt P34981). The assay can be described thus: qHTS for Small Molecule Agonists and Allosteric Enhancers of Human TRH Receptor: Primary Screen for Enhancers. Note: 0% is about no effect. The settings on record: TRHR cells, fluo-8 calcium fluorescence, EC20 TRH enhancement; at 2 µM; stronger effect = higher value. An excerpt:
NIH Chemical Genomics Center [NCGC] NIH Molecular Libraries Probe Centers Network [MLPCN] MLPCN Grant: MH089816-01 Assay Submitter (PI): Marvin Gershengorn This project aims to identify small drug-like molecules that activate (agonists) the thyrotropin releasing hormone (TRH) receptor (TRHR) or enhance its TRH-stimulated activity (allosteric enhancers). TRHR, a drug-accessible cell surface receptor expressed in specific brain regions, and its ligand TRH have been implicated in several central nervous system disorders, including depression and anxiety. Small molecule TRHR agonists or allosteric enhancers that are metabolically stable and able to cross the blood-brain barrier might serve as probes to elucidate the roles of brain TRH receptors in animal models, and might be valuable as lead compounds for the development of drugs to treat patients with central nervous system disorders. Upon TRHR-Gq activation in TRHR cells, intracellular calcium is released from stores in the endoplasmic reticulum. […] This primary screen measures compound-induced enhancement of an EC20 stimulation of the receptor by its native ligand.
For the HTS assay freshly prepared cells are plated at a density of 2000/well in 3 ul of complete DMEM medium containing 10% serum in 1536-well plates and cultured over night at 37 C in a humidified incubator with 5% CO2. The next day, 2 ul of a no wash calcium dye (ABD Bioquest) was added to the cells and plates were incubated at room temperature for 1 hour. For the assay, assay plates were loaded into the FDSS kinetic plate reader. A 10 cycle (1 second/cycle) baseline measurement is taken and then the FDSS online 1536 pintool delivers 23 nl of compound library (as well as TRH controls) to the plate. The plate is measured for kinetically at 1 cycle/sec for 180 seconds and is considered to be the agonist portion of the assay (eg, compounds which activate a positive calcium response during this portion are flagged as potential agonists). Following the 180 second read, 1 ul of either an EC20 (positive modulation assay) is delivered by an onboard pipette head. Measurements are taken kinetically for an additional 180 seconds. TRHR FDSS Screening Protocol 1. Reagent, 3 uL 2000 cells/well 1536 TC treated Black plate in media containing 10% FCS 2. Time, 18 hours, 33.5C 5% CO2 (cells grown at 37C) 3. Reagent, 2 uL ABD fluo-8 Ca dye 4. Time, 30 min-1.5hrs hours, Room temp (6 plates/batch) 5. Detector, EX 480/EM 530C, FDSS 10 cycles baseline (1sec/cycle) 6. Compound, 23 nL of stock solution from library 7. Detector, EX 480/EM 530C, FDSS 230 cycles (1sec/cycle) Agonist mode 8. Compound, 1 ul EC20 of TRH made up in HEPES HBSS, 10 nM final 9. Detector, EX 480/EM 530C, FDSS 100 cycles (1sec/cycle) Potentiator mode
(In general: In qHTS, concentration-response curves come from the screen itself.)
With `COc1ccc2c(CNCCc3ccccc3C)c(C(=O)O)n(Cc3ccccc3C)c2c1`, the enhancement is -16.3%.

For `Cc1cccc(NC(=O)CSc2ncc(-c3ccccc3)[nH]2)c1C`, the enhancement was -2.76%. As for `COc1cc(C(=O)NCC(=O)NCCSc2ccc(Br)cc2)cc(OC)c1OC`, the figure is 1.93%; as for `C1=C(N2CCOCC2)/C(=C/c2nc3ccccc3[nH]2)CC1`, 3.98%; as for `CCCCCn1c(CCNC(=O)c2ccc(F)cc2)nc2ccccc21`, -6.28%. As for `CCOC(=O)CSc1nc(N2CCOCC2)c2c(c1C#N)CC(C(C)C)OC2` (configuration not stated), the figure is -9.38%; as for `O=C(CN1C(=O)c2cccc3cccc1c23)Nc1ccccc1`, 43.7% (active); as for `CCc1ccc(N2C(=O)CN(S(=O)(=O)CC)CC2(C)C(=O)NC2CCCCC2)cc1` (configuration not stated), -0.256%. As for `COc1ccc2nc(SCC(=O)Nc3c(C)cc(C)cc3C)[nH]c2c1`, the figure is 0.227%. As to `Cn1c(=O)n(Cc2c(F)cccc2Cl)c(=O)c2c1nc1n2CCN1c1ccc(F)cc1`, the enhancement was 0.582%. Turning to `CCOc1ccc(-n2c(SCC(=O)NCc3ccccc3)nc3n[nH]c(C)c3c2=N)cc1`, the enhancement was -5.76%. Consider `C/C(=N\OC(=O)c1ccccc1)c1c(C)nc2cc(C)ccn12`, for which the enhancement was -2.45%. Then `CCOC(=O)Cc1csc(NC(=O)CN(C)S(=O)(=O)c2ccc3c(c2)CCC(=O)N3)n1`, with 32.8% (active); and `CC(C)C[C@H](NC(=O)NCCc1ccc(Cl)cc1)C(=O)O`, with -5.99%. Then `O=C(CC12CC3CC(CC(C3)C1)C2)NCc1ccco1`, with -4.28%; and `CCOC(=O)/C(C#N)=C\c1c(C)cc(C)c(COC(C)=O)c1C`, with 14.9%. Take `S=C(Nc1ccc(Br)cc1Cl)NC1CCN(Cc2ccccc2)CC1`: the enhancement is 1.92%. As for `Cc1cc2nc(-c3ccc(NC(=O)c4cc5ccccc5o4)cc3)oc2cc1C`, the figure is -7.25%.

For `CCCCn1c(=N)c(S(=O)(=O)c2ccccc2)cc2c(=O)n3cccc(C)c3nc21`, the enhancement was 1.28%.

Turning to `O=C(NC1(C(F)(F)F)N=C(c2ccccc2)N(C2CCCCC2)C1=O)c1ccccc1F` (configuration not stated), the enhancement is -3.75%.

Turning to `O=C(CC(n1cncn1)C(Cl)(Cl)Cl)c1ccc([N+](=O)[O-])cc1` (configuration not stated), the enhancement was 0.518%. As for `COc1cc(C2C3=C(CCCC3=O)OC3=C2C(=O)CCC3)ccc1OCC(=O)Nc1ccccc1`, the figure is 78.2% (active); as for `Cc1ccc(SCC(=O)Nc2ccc3oc(-c4ccccc4F)nc3c2)cc1`, -1.22%.

`COc1cccc(NC(=O)CSC2=Nc3ccccc3C3=NC(CC(=O)NC4CCCCC4)C(=O)N23)c1` (configuration not stated): the enhancement was -3.86%.

Regarding `CCC(Sc1nc2n[nH]c(C)c2c(=N)n1-c1ccccc1Cl)C(=O)N(CC)CC` (configuration not stated), the enhancement was -2.62%.

As to `CCOC(=O)c1cc(-c2ccccc2)n(CCC(=O)Nc2ccccc2CC)c1C`, the enhancement was 14%. Then `O=[S+]([O-])(c1ccc(OC(F)(F)F)cc1)N1CCN([S+](=O)([O-])c2ccc3c(c2)OCCO3)CC1`, with -5.08%; and `CCOc1ccc(NC(=O)C2CCN(S(=O)(=O)c3cc(-c4noc(C)n4)ccc3C)CC2)cc1`, with 0.0598%. As for `CCOc1cc2[nH]c(=O)n(Cc3ccc(C(=O)NCCN(CC)CC)cc3)c(=O)c2cc1OCC`, the figure is 6.62%; as for `Cc1cc(C)c2oc(C(=O)Nc3ccc(S(=O)(=O)N4CCCCCC4)cc3)cc(=O)c2c1`, 48.6% (active); as for `CCC(=O)Nc1c(C(=O)N2CCN(c3ccc(F)cc3)CC2)oc2ccccc12`, -8.72%. Then `CC(Sc1nnc(CNC(=O)c2ccccc2F)n1C)C(=O)Nc1nccs1` (configuration not stated), with -1.71%. Consider `CCc1nc2ccccc2c(C(=O)OC2CCCCC2=O)c1C` (configuration not stated), for which the enhancement was -2.51%.

Turning to `CCOc1ccc(C(C)=O)cc1COC(=O)c1cnc(Cl)c(Cl)c1`, the enhancement was 22.5%. Then `COc1ccccc1-c1cc2nc(C)c(CCC(=O)O)c(C)n2n1`, with 5.74%. Then `COc1ccc(N=Nc2c(-c3ccc(OC)cc3)[nH]oc2=O)cc1`, with 5.67%. As for `C[C@H](NC(=O)NCCc1ccccc1)C(=O)O`, the figure is 33.9% (active); as for `COc1ccc(-c2csc(-c3c(N)c(C(=O)c4ccc(OC)c(OC)c4)n4ccccc34)n2)cc1`, 0.214%; as for `Cc1ccc(S(=O)(=O)N2CCN(C(=O)c3cccs3)CC2)cc1`, 0.403%. Regarding `COc1ccc(-n2cnnc2SCC(=O)Nc2cccc(S(N)(=O)=O)c2)cc1`, the enhancement is 17.5%. Then `CC1=CC(C)(C)N(C(=O)CSc2nccn2C)c2cc(C)ccc21`, with -7.93%; and `O=C(CN1CCOCC1)Nc1ccccc1`, with 2.28%.

Regarding `CCC(CC)c1nnc(NC(=O)C2=COCCO2)s1`, the enhancement is 36.4% (active). As for `COc1cc(CNCCSc2nnnn2C)ccc1OCc1ccc(Cl)cc1Cl`, the figure is 1.67%; as for `COc1cccc(NC(=O)c2csnn2)c1`, 1.76%. As for `COc1ccc(NC(=O)CC2COc3ccccc3O2)c(OC)c1` (configuration not stated), the figure is -4.66%.

For the compound `CCOc1ccc(CCNC(=O)c2ccc3c(c2)sc2nc(-c4ccc(F)cc4)cn23)cc1OCC`, the enhancement was 0.915%. For `CC1COc2ccccc2N1C(=O)c1cccnc1Cl` (configuration not stated), the enhancement is 30.7% (active). With `COc1ccc(-c2nc3sc(CCNS(=O)(=O)c4ccc(F)c(C)c4)c(C)n3n2)cc1`, the enhancement is -2.89%.

Regarding `Cc1nn(Cc2ccc(F)cc2)c(C)c1NC(=O)c1cc(CC(C)C)on1`, the enhancement was -1.79%. As for `CCOc1ccc(NC(=O)c2cc3c(=O)n(Cc4cccs4)ccc3nc2C)cc1`, the figure is 2.83%; as for `Cn1cccc1C1(C(F)(F)F)NCCNC1=O` (configuration not stated), 50.7% (active); as for `Cc1cc(C)cc(NC(=O)NC2CCCCCCC2)c1`, -4.13%. Then `Cc1ccc(-c2cnc(NCc3ccc(C(C)C)cc3)n2C)cc1`, with 2.38%; and `CCOc1ccc(CNC(=O)c2ccc3nc(CC)c(CC)nc3c2)cc1OC`, with 1.32%; and `CCOC(=O)c1nn(-c2cccc(C)c2)cc1C(=O)c1ccccc1`, with 11%.

`CCOC(=O)C1CCN(c2csc3ccc(C)cc3c2=O)CC1`: the enhancement is -6.67%. Then `CSc1ccc(S(=O)(=O)N2CCC(C(=O)NCc3ccncc3)CC2)cc1`, with 0.598%; and `COc1ccc(-c2ccc(=O)n(CC(=O)Nc3ccc(Br)cc3F)n2)cc1`, with 5.81%. As for `CN1C(=O)c2cccc3c(N)ccc(c23)C1=O`, the figure is 50.3% (active).

With `O=C(COC(=O)c1ccccc1Br)Nc1nnc(-c2ccccc2)o1`, the enhancement is 32.2% (active). Then `Cc1ccccc1CC1(CO)CCCN(Cc2ccc3c(c2)OCCO3)C1` (configuration not stated), with 2.06%; and `CCCn1c(C2CCCN2c2nc(-c3ccc(OC)cc3)cs2)nc2ccccc21` (configuration not stated), with -1.81%; and `CCc1ccccc1NC(=O)CSc1nc(C)c(C(=O)Nc2ccccc2)c(-c2ccc(Cl)cc2)c1C#N`, with -0.268%.

As to `COc1ccc(-c2nc(CN3CCC(C(=O)NCc4ccccc4)CC3)c(C)o2)cc1OC`, the enhancement was 3.63%.

For the compound `O=C(CNC(=O)c1ccc(Cl)c(C(F)(F)F)c1)OC(C(=O)Nc1cc(C(F)(F)F)ccc1Cl)c1ccccc1` (configuration not stated), the enhancement is -3.64%. Then `CN(C)c1ccc(Nc2c3c4c(cccc4n(C)c2=O)C(=O)c2ccccc2-3)cc1`, with 30.8% (active). Then `CCOc1ccc(CNC(=O)c2cc(-c3ccc(Cl)s3)nc3ccccc23)cc1`, with 9.74%; and `Cc1nc2nc(NCc3cccc(Br)c3)[nH]n2c(=O)c1Cc1ccccc1`, with 2.4%; and `Cc1n[nH]c(C)c1S(=O)(=O)N1CCCC(C(=O)NCC2COc3ccccc3O2)C1` (configuration not stated), with -5.61%. For the compound `COc1ccc(N2CCN(C(=O)C3CCCN(C(=O)c4cc5sccc5n4C)C3)CC2)cc1` (configuration not stated), the enhancement is 32.5% (active).

On to `CC(C)(C)n1c(=O)[nH]c2c(c1=O)CCC2`, for which the enhancement was -6.6%. As for `CCCc1cc(=O)[nH]c(SCC(=O)N2C(C)CCCC2C)n1` (configuration not stated), the figure is 6.92%; as for `COc1cc2nc(NCC(C)c3ccccc3)n3nc(-c4ccccc4)nc3c2cc1OC` (configuration not stated), 15.5%; as for `Cc1c(/C=N\NC(=O)c2cc3ccccc3o2)c2ccccc2n1C`, 44.3% (active). In the case of `O=C(CNC(=O)c1ccccc1)NCC(=O)OCC(=O)c1ccccc1` (Bz-Gly-Gly-OPac), the enhancement was 48.2% (active). `Cc1ccn2c(Nc3ccc4c(c3)OCCO4)c(-c3ccc(C)s3)nc2c1`: the enhancement is -3.6%.

Consider `CC(CCCc1ccccc1)NC(=O)c1nn(-c2ccc(Cl)cc2)nc1CO` (configuration not stated), for which the enhancement was -3.71%. Then `Cc1cccn2c(=O)c3cc(C(=O)NC4CCCCC4)sc3nc12`, with 44.3% (active); and `Cc1ccc(Cl)cc1N1CCN(C(=O)C2CCC(CNS(=O)(=O)c3cccs3)CC2)CC1` (configuration not stated), with 4.4%; and `Cc1cc(Cl)ccc1OCC(=O)N(Cc1ccc(N(C)C)cc1)C1CCS(=O)(=O)C1` (configuration not stated), with -2.26%. Take `NC(N)=Nc1nc(-c2ccccc2)c2cc(Cl)ccc2n1`: the enhancement was 48.4% (active). Then `CCOC(OCC)c1ccc(/C=C\c2nccc(N)n2)cc1`, with 30% (active); and `COc1ccc(-c2cc(-c3ccccc3)nc3c2COc2ccc(Cl)cc2-3)cc1`, with 2.02%; and `Cc1nnc(N2CCCC(C(=O)NCCN(C)C)C2)c2nn(-c3ccccc3)c(C)c12` (configuration not stated), with 1.94%. As for `CCN(CC)c1cc(NC2CCCCC2)c2c3c(onc13)-c1ccccc1C2=O`, the figure is 3.4%; as for `CCOc1cc(C2C(C(=O)Nc3ccc(OC)cc3)=C(C)Nc3nc(SC)nn32)ccc1O` (configuration not stated), -5.28%.

The record behind these values is PubChem BioAssay AID493056 (National Center for Advancing Translational Sciences (NCATS), 2011).
